The record followed here is PubChem BioAssay (EPA / NIEHS).

Several values for one entry are separate records, joined by “and”; a condition that tells them apart may be missing. Equal values may be shown once. Results filed as inconclusive are left out. Where a structure was tested more than once in an assay, its records may differ in their call. Activity calls are given as the source filed them. How the source made its calls: active means hit-call score of the fitted dose curve at least 0.9, where 1 is the maximum; inconclusive means response in the unintended direction; inactive means score below 0.9.

Cellular tumor antigen p53 (Homo sapiens), sequence (P04637 whole entry, looked up): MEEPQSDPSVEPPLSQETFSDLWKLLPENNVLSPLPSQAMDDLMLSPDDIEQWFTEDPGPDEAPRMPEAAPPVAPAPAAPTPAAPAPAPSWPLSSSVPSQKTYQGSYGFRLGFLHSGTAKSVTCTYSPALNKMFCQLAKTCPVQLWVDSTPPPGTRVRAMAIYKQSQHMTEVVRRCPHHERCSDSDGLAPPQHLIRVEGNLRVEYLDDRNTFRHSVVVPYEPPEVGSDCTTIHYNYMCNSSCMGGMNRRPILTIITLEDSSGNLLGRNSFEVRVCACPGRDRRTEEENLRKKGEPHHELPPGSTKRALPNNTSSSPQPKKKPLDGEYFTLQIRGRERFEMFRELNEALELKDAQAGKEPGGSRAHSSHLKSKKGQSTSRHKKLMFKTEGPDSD

Test system in one test: not listed separately
Kind of test: ATG_XTT_Cytotoxicity: Cytotoxicity Assessment in the Attagene TRANS-FACTORIAL HepG2 Assay (AID 2283584).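 On AC50: cells exposed to compound for 24 h before reading; active means loss of viability signal versus DMSO baseline.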 The method in brief: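 HepG2 human liver cells, transiently transfected with multiple GAL4-UAS reporter units, were dosed and read at 24 h by XTT as cell number. Loss of signal was fitted relative to DMSO negative control baseline.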
For `CC/C(=C(\c1ccccc1)c1ccc(OCCN(C)C)cc1)c1ccccc1`, the molecule was classed as inactive. On to `CC(O)CN` (centres undefined), for which the molecule was classed as inactive. On to `OCC=Cc1ccccc1`, for which the outcome was inactive. Still for that read-out and setting: the result for `Cc1cc(O)c(C)c(C)c1O` reads “inactive”; that for `CC(=O)CCC(=O)O`, “inactive”. Take `NC(=O)c1c(Cl)cccc1Cl`: the outcome was inactive. `Cc1ccccc1S`: the outcome was inactive. On to `O=C(c1ccc(OCCN2CCCCC2)cc1)c1c(-c2ccc(O)cc2)sc2cc(O)ccc12`, for which the AC50 is 28.3 µM (active) and 28.6 µM (active) and 34.3 µM (active); the call was inactive. With `C1COCO1`, the molecule was called inactive.

For `CCCCOCCOCCO`, the outcome was inactive. Take `CC(CO)(CO)[N+](=O)[O-]`: the outcome was inactive.

Turning to `C#C[C@]1(O)CC[C@H]2[C@@H]3CCc4cc(O)ccc4[C@H]3CC[C@@]21C`, the call was inactive.

`C=C(C)C(=O)OCCC(C)OC(=O)C(=C)C` (centres undefined): the result was inactive.

For the molecule `C[C@]12CC[C@@H]3c4ccc(O)cc4CC[C@H]3[C@@H]1CC[C@@H]2O`, the outcome was inactive. As to `C=CC(=O)OCC(CO)(COC(=O)C=C)COC(=O)C=C`, the molecule was called inactive. As for `COC(=O)c1ccc(C(=O)OC)cc1`, the result was inactive. Same read-out and setting: the result for `CCC(=O)OCC=Cc1ccccc1` reads “inactive”; that for `Cc1cccc(C)c1`, “inactive”.

Regarding `NS(=O)(=O)c1cc(C(=O)O)c(NCc2ccco2)cc1Cl`, the outcome was inactive. For the molecule `CC(=N[Si](C)(C)C)O[Si](C)(C)C`, the outcome was inactive. With `c1ccc(Sc2ccccc2)cc1`, the result was inactive. For `OCCN1CCOCC1`, the molecule was classed as inactive. For the molecule `O=C(O)c1ccc(C(=O)O)c(C(=O)O)c1`, the molecule was classed as inactive. Regarding `CCC=C(C)C=O`, the molecule was called inactive. Same read-out and setting: the result for `O=c1cc[nH]cc1` reads “inactive”; that for `CCCC1CCOC(C)S1` (centres undefined), “inactive”; that for `CCCOC(=O)CC`, “inactive”. With `CCn1cc(C(=O)O)c(=O)c2ccc(C)nc21`, the result was inactive. For `CCCC1CCC(=O)CC1`, the result was inactive. Same read-out and setting: the result for `C=C(C)C(=O)OCCOCCOC(=O)C(=C)C` reads “inactive”; that for `CCCCOCC(C)OCC(C)O` (centres undefined), “inactive”; that for `OCCCO`, “inactive”. Regarding `N#CCCNCCC#N`, the call was inactive. For the molecule `CC(=O)OCC=C(C)CCC=C(C)CCC=C(C)C`, the outcome was inactive. Turning to `C1CCCNCC1`, the call was inactive. For `CCCCCCCCCCCCOC(C)=O`, the result was inactive. For the molecule `O=C1OCc2ccccc21`, the result was inactive. With `O=C1CCC(=O)N1`, the molecule was classed as inactive.

As to `C=C(C)C(N)=O`, the outcome was inactive.

Test system in the next test: not listed separately
Briefly: TOX21_p53_BLA_p2_viability: Viability Assessment in the Tox21 HCT-116 p53 Agonism Beta-lactamase Assay, Phase 2 (AID 2283591).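 Further: compound exposure lasted 16 h at 37 °C; actives lower the ATP signal meaning cytotoxicity.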 The method in brief:
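HCT116 p53-bla cells, 4000/well, dosed after 5 h plating (217-fold dilution of DMSO stocks) and incubated 16 h at 37C. Viability taken as cellular ATP by CellTiter-Glo luminescence after 30 min RT; signal loss marks cytotoxicity.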
As for `O=C(c1ccc(OCCN2CCCCC2)cc1)c1c(-c2ccc(O)cc2)sc2cc(O)ccc12`, the AC50 is 84.9 µM (active) and 71.8 µM (active) and 42.8 µM (active). Turning to `CCCCOCCOCCO`, the outcome was inactive.

On to `C[C@]12CC[C@@H]3c4ccc(O)cc4CC[C@H]3[C@@H]1CC[C@@H]2O`, for which the result was inactive. As to `COC(=O)c1ccc(C(=O)OC)cc1`, the outcome was inactive.

The next test has as its target Cellular tumor antigen p53 (Homo sapiens) (UniProt P04637). Briefly: TOX21_p53_BLA_p2_ratio: Tox21 HCT-116 p53 Agonism Beta-lactamase Assay, Ratio, Phase 2 (AID 2283592). The method in brief:
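Ratio endpoint: beta-lactamase cleavage of CCF4-AM, blue (460 nm) over green (530 nm). HCT116 reporter line; 16 h treatment, 37C; substrate 2 h RT.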
With `CC/C(=C(\c1ccccc1)c1ccc(OCCN(C)C)cc1)c1ccccc1`, the AC50 is 47.8 µM (active) and 84.4 µM (active) and 43.5 µM (active); the outcome was inactive. With `O=C(c1ccc(OCCN2CCCCC2)cc1)c1c(-c2ccc(O)cc2)sc2cc(O)ccc12`, the concentration at half-maximal activity (AC50) is 68.6 µM (active) and 62.8 µM (active) and 36.4 µM (active).

On to `CCCCOCCOCCO`, for which the outcome was inactive. As for `C#C[C@]1(O)CC[C@H]2[C@@H]3CCc4cc(O)ccc4[C@H]3CC[C@@]21C`, the AC50 is 9 µM (active) and 6.58 µM (active) and 7.36 µM (active). In the case of `C[C@]12CC[C@@H]3c4ccc(O)cc4CC[C@H]3[C@@H]1CC[C@@H]2O`, the AC50 was 29 µM (active) and 16.7 µM (active); the outcome was inactive. On to `COC(=O)c1ccc(C(=O)OC)cc1`, for which the result was inactive. For the molecule `C=C(C)C(N)=O`, the outcome was inactive.

Test system in another test: not listed separately
Briefly: TOX21_p53_BLA_p3_viability: Viability Assessment in the Tox21 HCT-116 p53 Agonism Beta-lactamase Assay, Phase 3 (AID 2283593).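 Further: cells exposed to compound for 16 h before reading.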 The method in brief: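 HCT116 cells, 4000/well, dosed 5 h after plating by pin transfer (217-fold dilution from DMSO stock) and incubated 16 h at 37C, 5% CO2. Viability read as ATP luminescence with CellTiter-Glo after 30 min at room temperature.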
On to `CC/C(=C(\c1ccccc1)c1ccc(OCCN(C)C)cc1)c1ccccc1`, for which the AC50 was 74.8 µM (active) [middle of 5 runs]. Same read-out and setting: the result for `O=C(c1ccc(OCCN2CCCCC2)cc1)c1c(-c2ccc(O)cc2)sc2cc(O)ccc12` reads 69.8 µM (active) and 74.5 µM (active) and 35.6 µM (active).

For `CCCCOCCOCCO`, the call was inactive. With `C[C@]12CC[C@@H]3c4ccc(O)cc4CC[C@H]3[C@@H]1CC[C@@H]2O`, the outcome was inactive. `COC(=O)c1ccc(C(=O)OC)cc1`: the molecule was called inactive. Turning to `C=C(C)C(N)=O`, the molecule was called inactive.

A word on the AC50: it is the midpoint of the concentration-response curve, whichever way the signal moves.
